Measured values taken from the supplement of paper PMC6331611.
“And” between values parts separate entries of the source, which are not always exact repeats. Equal values may be shown once. ± gives the standard deviation of the averaged measurements. Whole data set: some 1,600 compounds, median “normalized intracellular growth (luminescence, IQM-normalized) in RAW264.7 macrophages” near 1, cut for the lowest 2% near 0.43. The full list was thinned out, with the lowest values kept by preference.

Test system: Salmonella enterica serovar Typhimurium SL1344
Test: normalized intracellular growth (luminescence, IQM-normalized) in RAW264.7 macrophages (fraction of plate interquartile mean); higher = more bacterial growth (less inhibition)
Conditions: 10 µM

Row | Compound | normalized intracellular growth (time point: T3 (3 h)) | normalized intracellular growth (time point: Tfinal (~6 h))
1 | CC(=O)OCC(=O)[C@@]1(O)CC[C@H]2[C@@H]3CCC4=CC(=O)C=C[C@]4(C)[C@H]3[C@@H](O)C[C@@]21C | 0.822 ± 0.19 | 0.823 ± 0.06
2 | CN(C)CCc1c[nH]c2ccc(CS(=O)(=O)N3CCCC3)cc12 | 0.989 ± 0.027 | 1.14 ± 0.15
3 | CC(C)NC(=N)NC(=N)Nc1ccc(Cl)cc1 | 0.664 ± 0.018 | 0.164 ± 0.01
4 | O=C(CCCN1CCC(O)(c2ccc(Cl)cc2)CC1)c1ccc(F)cc1 | 0.957 ± 0.056 | 1 ± 0.085
5 | O=C1c2c(O)cc(CO)cc2C(OC2OC(CO)C(O)C(O)C2O)c2cccc(OC3OC(CO)C(O)C(O)C3O)c21 (configuration not stated) [CASANTHRANOL [cascaroside A shown]] | 0.997 ± 0.016 | 0.857 ± 0.041
6 | C=CCCCCCCCCC(=O)[O-].C=CCCCCCCCCC(=O)[O-].[Zn+2] | 1 ± 0.048 | 0.832 ± 0.1
7 | CCCCC/C=C/CCC(=O)N[C@H]1[C@H](Oc2c3cc4cc2Oc2ccc(cc2Cl)[C@@H](O[C@@H]2O[C@H](CO)[C@@H](O)[C@H](O)[C@H]2NC(C)=O)[C@@H]2NC(=O)[C@H](NC(=O)[C@@H]4NC(=O)[C@H]4NC(=O)C(Cc5ccc(c(Cl)c5)O3)NC(=O)[C@H](N)c3ccc(O)c(c3)Oc3cc(O)cc4c3)c3ccc(O)c(c3)-c3c(OC4O[C@H](CO)[C@@H](O)[C@H](O)[C@@H]4O)cc(O)cc3[C@@H](C(=O)O)NC2=O)O[C@H](CO)[C@@H](O)[C@@H]1O (some centres not stated) [TEICOPLANIN [A(2-1) shown]] | 0.955 ± 0.07 | 1.07 ± 0.065
8 | Nc1ccn([C@@H]2O[C@H](CO)[C@@H](O)[C@@H]2O)c(=O)n1 | 0.9664 ± 0.0095 | 0.997 ± 0.037
9 | CC(=O)OCC(=O)[C@@]1(O)[C@H](OC(C)=O)C[C@H]2[C@@H]3CCC4=CC(=O)C=C[C@]4(C)[C@@]3(F)[C@@H](O)C[C@@]21C | 0.823 ± 0.07 | 1.2 ± 0.034
10 | CCOC(=O)C1=C[C@@H](OC(CC)CC)[C@H](NC(C)=O)[C@@H](N)C1 | 1.01 ± 0.021 | 1.33 ± 0.15
11 | COc1c(N2CCNC(C)C2)c(F)cc2c(=O)c(C(=O)O)cn(C3CC3)c12 (configuration not stated) | 1.02 ± 0.13 | 0.015 ± 0.0035
12 | Cc1c2oc3c(C)ccc(C(=O)N[C@@H]4C(=O)N[C@H](C(C)C)C(=O)N5CCC[C@H]5C(=O)N(C)CC(=O)N(C)[C@@H](C(C)C)C(=O)O[C@@H]4C)c3nc-2c(C(=O)N[C@@H]2C(=O)N[C@H](C(C)C)C(=O)N3CCC[C@H]3C(=O)N(C)CC(=O)N(C)[C@@H](C(C)C)C(=O)O[C@@H]2C)c(N)c1=O | 0.861 ± 0.057 | 1.05 ± 0.12
13 | S=C1SCN(Cc2ccccc2)CN1Cc1ccccc1 | 1.01 ± 0.087 | 0.779 ± 0.14
14 | CN(C)c1cc(NC(=O)CNC(C)(C)C)c(O)c2c1C[C@H]1C[C@H]3[C@H](N(C)C)C(O)=C(C(N)=O)C(=O)[C@@]3(O)C(O)=C1C2=O | 1.01 ± 0.05 | 1.02 ± 0.18
15 | CN(C)CC[C@@H](c1ccc(Cl)cc1)c1ccccn1 | 1 and 1.05 | 1.01 and 0.736
16 | CN(C)[C@@H]1C(O)=C(C(N)=O)C(=O)[C@@]2(O)C(O)=C3C(=O)c4c(O)cccc4[C@@](C)(O)[C@H]3C[C@@H]12 | 0.598 ± 0.062 | 0.209 ± 0.048

Row | Compound | normalized intracellular growth (time point: T3 (3 h)) | normalized intracellular growth (time point: Tfinal (~6 h))
17 | CO/N=C(\C(=O)N[C@@H]1C(=O)N2C(C(=O)O)=C(CSC(=O)c3ccco3)CS[C@H]12)c1csc(N)n1 | 1 ± 0.029 | 0.0233 ± 0.0029
18 | Cc1nc(C)c(Cl)c(O)c1Cl | 0.942 ± 0.035 | 1.16 ± 0.1
19 | CCCCCCCCCCCCCCCC(=O)OC[C@@H](NC(=O)C(Cl)Cl)[C@H](O)c1ccc([N+](=O)[O-])cc1 | 1.04 ± 0.037 | 0.822 ± 0.14
20 | C[C@]12C=CC(=O)C=C1CC[C@@H]1[C@@H]2[C@@H](O)C[C@@]2(C)[C@H]1CC[C@]2(O)C(=O)COP(=O)(O)O | 0.954 ± 0.029 | 1.16 ± 0.24
21 | CC(=O)OC1CC2CCC1(C)C2(C)C (configuration not stated) | 1.011 ± 0.01 | 1.14 ± 0.018
22 | CCCCCCCCCCC[C@@H](C[C@@H]1OC(=O)[C@H]1CCCCCC)OC(=O)[C@H](CC(C)C)NC=O | 0.987 ± 0.091 | 1.21 ± 0.048
23 | FC(F)(F)C(Cl)Br (configuration not stated) | 1 ± 0.049 | 1.08 ± 0.18
24 | O=C(O)CCC(=O)OC[C@@H](NC(=O)C(Cl)Cl)[C@H](O)c1ccc([N+](=O)[O-])cc1 | 0.927 ± 0.048 | 0.178 ± 0.014
25 | CC(=O)OCC(=O)[C@@]1(O)CC[C@H]2[C@@H]3CCC4=CC(=O)C=C[C@]4(C)[C@@]3(Cl)[C@@H](Cl)C[C@@]21C | 0.961 ± 0.062 | 1.13 ± 0.022
26 | CC1(C)OC(=O)C(OCC2CC2)=C1c1ccc(S(C)(=O)=O)cc1 | 1.15 ± 0.017 | 1.2 ± 0.13
27 | CCCCCCOC(=O)NC(=N)c1ccc(NCc2nc3cc(C(=O)N(CCC(=O)OCC)c4ccccn4)ccc3n2C)cc1 | 1.02 ± 0.01 | 0.97 ± 0.034
28 | Cc1cc2nc3c(=O)[nH]c(=O)nc-3n(CC(O)C(O)C(O)COP(=O)(O)O)c2cc1C (configuration not stated) | 0.886 ± 0.064 | 1.08 ± 0.19
29 | CCCCCCCCCc1ccc(OCCOCCOCCOCCOCCOCCOCCOCCOCCO)cc1 | 0.99 ± 0.013 | 1.1 ± 0.048
30 | O=S(=O)(O)CCCS(=O)(=O)O | 1.01 ± 0.095 | 0.9 ± 0.34
31 | C=C1c2cccc(O)c2C(=O)C2=C(O)[C@]3(O)C(=O)C(C(N)=O)=C(O)[C@@H](N(C)C)[C@@H]3[C@@H](O)[C@H]12 | 0.979 ± 0.029 | 0.103 ± 0.039
